# Measurements as given in ChEMBL document CHEMBL5606458, “ASAP - ZIKV NS2B-NS3 protease fluorescence single point” (2024).
# The campaign covered roughly 2,700 compounds. About 160 (5.9%) showed an effect of 50% or more. This is one part of a sample in which strong results are shown more often than they occur.
# Target: Nonstructural protein 3 (Zika virus) (UniProt A0A024AXB9)
# [1] = PRVABC59, Concentration 15.0 uM, Number of replicates 1.0
# [2] = PRVABC59, Concentration 50.0 uM, Number of replicates 1.0
# Sequence of Nonstructural protein 3 (Zika virus) (A0A024AXB9 as listed by the source): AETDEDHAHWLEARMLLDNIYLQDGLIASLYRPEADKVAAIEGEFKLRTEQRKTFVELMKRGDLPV
smiles,measurement,setting,value
O=C(NCCNC(=O)c1cc(Cl)ccc1NS(=O)(=O)c1ccc(Oc2ccccc2Cl)cc1)c1ccccc1Cl,inhibition,[1],25%
NC(=O)[C@H](Cc1ccc(O)cc1)NC(=O)C1CCN(c2ccc(C=O)cc2)CC1,inhibition,[2],27%
O=C(c1cc(Cl)ccc1NS(=O)(=O)c1ccc(Oc2ccccc2Cl)cc1)N1CCC(n2c(=O)[nH]c3ccccc32)CC1,inhibition,[1],15.6%
CC(C)(CO)NC(=O)c1cc(Cl)cc(NC(=O)Cc2cccc(N3CCOCC3)c2)c1,inhibition,"PRVABC59, Concentration 49.5 uM, Number of replicates 2.0, Standard deviation 3.0522593855592395 %",-2.52%
same,inhibition,"PRVABC59, Concentration 99.01 uM, Number of replicates 2.0, Standard deviation 3.368926317951112 %",-0.793%
same,inhibition,"PRVABC59, Concentration 198.0 uM, Number of replicates 2.0, Standard deviation 2.506775358140388 %",0.389%
O=C(c1cc(Cl)ccc1NS(=O)(=O)c1ccc(Oc2ccccc2Cl)cc1)N1CCC[C@H](C(F)(F)F)C1,inhibition,[1],20.5%
CN(Cc1cccc2ccccc12)C(=O)c1cc(Cl)ccc1NS(=O)(=O)c1ccc(Oc2ccccc2Cl)cc1,inhibition,[1],19.1%
O=C(NCCc1c[nH]cn1)[C@@]1(c2ccc(F)cc2)CCCNC1,inhibition,"PRVABC59, Concentration 50.0 uM, Number of replicates 2.0, Standard deviation 1.8533531884648646 %",1.12%
same,inhibition,"PRVABC59, Concentration 100.0 uM, Number of replicates 2.0, Standard deviation 1.243259032729753 %",2.94%
same,inhibition,"PRVABC59, Concentration 200.0 uM, Number of replicates 2.0, Standard deviation 0.45116199355607794 %",1.26%
O=C(Nc1ccc2c(c1)OC(F)(F)O2)c1cc(Cl)ccc1NS(=O)(=O)c1ccc(Oc2ccccc2Cl)cc1,inhibition,[1],50%
O=C(CNC(=O)c1cc(Cl)ccc1NS(=O)(=O)c1ccc(Oc2ccccc2Cl)cc1)c1ccc(O)cc1,inhibition,[1],52.2%
O=C(Nc1ccc(I)cc1)c1cc(Cl)ccc1NS(=O)(=O)c1ccc(Oc2ccccc2Cl)cc1,inhibition,[1],58.1%
Cc1cc(NC(=O)c2cc(Cl)ccc2NS(=O)(=O)c2ccc(Oc3ccccc3Cl)cc2)cc(C)c1Br,inhibition,[1],27.6%
O=C(CNC(=O)c1cc(Cl)ccc1NS(=O)(=O)c1ccc(Oc2ccccc2Cl)cc1)c1ccc([N+](=O)[O-])cc1,inhibition,[1],33%
O=C(Nc1ccc(I)c(F)c1)c1cc(Cl)ccc1NS(=O)(=O)c1ccc(Oc2ccccc2Cl)cc1,inhibition,[1],37.6%
Cc1cc(Br)cc(NC(=O)c2cc(Cl)ccc2NS(=O)(=O)c2ccc(Oc3ccccc3Cl)cc2)c1,inhibition,[1],53.6%
O=C(CNC(=O)c1cc(Cl)ccc1NS(=O)(=O)c1ccc(Oc2ccccc2Cl)cc1)c1ccccc1F,inhibition,[1],40.7%
O=C(NCc1ccc2c(c1)OCCO2)c1cc(Cl)ccc1NS(=O)(=O)c1ccc(Oc2ccccc2Cl)cc1,inhibition,[1],24.8%
O=C(Nc1ccc2c(c1)OCCO2)c1cc(Cl)ccc1NS(=O)(=O)c1ccc(Oc2ccccc2Cl)cc1,inhibition,[1],63.8%
O=C(Nc1cccc(Br)c1)c1cc(Cl)ccc1NS(=O)(=O)c1ccc(Oc2ccccc2Cl)cc1,inhibition,[1],43.8%
O=C(Nc1cccc(I)c1)c1cc(Cl)ccc1NS(=O)(=O)c1ccc(Oc2ccccc2Cl)cc1,inhibition,[1],48.1%
Cc1cc(CO)c2cccc(Nc3cc(O)[nH]n3)c2n1,inhibition,"PRVABC59, Concentration 49.95 uM, Number of replicates 2.0, Standard deviation 1.761368724187627 %",18.3%
same,inhibition,"PRVABC59, Concentration 99.9 uM, Number of replicates 2.0, Standard deviation 1.139118047569397 %",23.8%
Cn1cc(CNC(=O)c2ccccc2-c2cccnc2)cn1,inhibition,"PRVABC59, Concentration 49.5 uM, Number of replicates 2.0, Standard deviation 0.5877340250731194 %",0.299%
same,inhibition,"PRVABC59, Concentration 99.01 uM, Number of replicates 2.0, Standard deviation 0.42986369479040104 %",-0.679%
same,inhibition,"PRVABC59, Concentration 198.0 uM, Number of replicates 2.0, Standard deviation 0.566811449656849 %",-0.69%
O=Cc1ccc(N2CCC(C(=O)N[C@H](CO)[C@H](O)c3ccc([N+](=O)[O-])cc3)CC2)cc1,inhibition,[2],25.6%
N#Cc1ccc(Cl)c(NC(=O)C2CCN(c3ccc(C=O)cc3)CC2)c1,inhibition,[2],23.1%
O=Cc1ccc(N2CCC(C(=O)NCc3ccccc3-n3cccn3)CC2)cc1,inhibition,"PRVABC59, Concentration 10.0 uM, Number of replicates 1.0",21.4%
N=C(N)NC[C@@H]1CCCN(C(=O)[C@H](Cc2ccc(CN)cc2)NC(=O)c2ccccc2)C1,inhibition,"PRVABC59, Concentration 49.5 uM, Number of replicates 2.0, Standard deviation 0.6960698702606968 %",2.68%
same,inhibition,"PRVABC59, Concentration 99.01 uM, Number of replicates 2.0, Standard deviation 1.1872902095434084 %",12.8%
same,inhibition,"PRVABC59, Concentration 198.0 uM, Number of replicates 2.0, Standard deviation 0.3804343133987339 %",26.8%
CN(C)CCN(Cc1ccccc1)C(=O)c1cc(Cl)ccc1NS(=O)(=O)c1ccc(Oc2ccccc2Cl)cc1,inhibition,[1],15.1%
Cc1ccc2ccccc2c1NC(=O)C1CCN(c2ccc(C=O)cc2)CC1,inhibition,[2],19.8%
CN(C)c1ccc(C(=O)Nc2cc(Cl)cc(C(=O)NC(C)(C)CO)c2)nc1,inhibition,"PRVABC59, Concentration 49.5 uM, Number of replicates 2.0, Standard deviation 3.9613998246279105 %",-1.53%
same,inhibition,"PRVABC59, Concentration 99.01 uM, Number of replicates 2.0, Standard deviation 2.7948399639930708 %",0.849%
Cc1cc(CO)c2cccc(NC(=O)c3cccc(Cn4cncn4)c3)c2n1,inhibition,"PRVABC59, Concentration 49.95 uM, Number of replicates 2.0, Standard deviation 2.574308180740061 %",-0.138%
same,inhibition,"PRVABC59, Concentration 99.9 uM, Number of replicates 2.0, Standard deviation 1.9018768762288814 %",11.1%
Cc1cnccc1NC(=O)c1ccccc1-c1nc(C(C)C)no1,inhibition,"PRVABC59, Concentration 49.5 uM, Number of replicates 2.0, Standard deviation 0.2610834999883118 %",-0.098%
same,inhibition,"PRVABC59, Concentration 99.01 uM, Number of replicates 2.0, Standard deviation 1.3020487023400833 %",-0.148%
same,inhibition,"PRVABC59, Concentration 198.0 uM, Number of replicates 2.0, Standard deviation 1.8545350914642316 %",0.672%
O=C(c1cc(Cl)ccc1NS(=O)(=O)c1ccc(Oc2ccccc2Cl)cc1)N1CCN(c2ccc(Br)cn2)CC1,inhibition,[1],18.6%
O=C(NCCc1ccc(Cl)cc1Cl)c1cc(Cl)ccc1NS(=O)(=O)c1ccc(Oc2ccccc2Cl)cc1,inhibition,[1],27.1%
CN1CCN(C(=O)C2CCN(C(=O)C3CCN(c4ccc(C=O)cc4)CC3)CC2)CC1,inhibition,[2],21.1%
O=Cc1ccc(N2CCC(C(=O)N3CCC(N4CCCC4=O)CC3)CC2)cc1,inhibition,[2],23.2%
O=C(Nc1cc(Cl)cc(Cl)c1O)c1cc(Cl)ccc1NS(=O)(=O)c1ccc(Oc2ccccc2Cl)cc1,inhibition,[1],74.3%
O=C(Nc1ccc(Oc2ccccc2Cl)cc1)c1cc(Cl)ccc1NS(=O)(=O)c1ccc(Oc2ccccc2Cl)cc1,inhibition,[1],19.7%
O=C(Nc1cc(Cl)cc([N+](=O)[O-])c1O)c1cc(Cl)ccc1NS(=O)(=O)c1ccc(Oc2ccccc2Cl)cc1,inhibition,[1],92.4%
O=C(Nc1ccccc1)c1cc(Cl)ccc1NS(=O)(=O)c1ccc(Oc2ccccc2Cl)cc1,inhibition,[1],54.2%
O=C(Nc1ccc2ccccc2c1O)c1cc(Cl)ccc1NS(=O)(=O)c1ccc(Oc2ccccc2Cl)cc1,inhibition,[1],14%
O=C(Nc1ccc(O)cc1[N+](=O)[O-])c1cc(Cl)ccc1NS(=O)(=O)c1ccc(Oc2ccccc2Cl)cc1,inhibition,[1],32.2%
CC(=O)Nc1ccc(NC(=O)c2cc(Cl)ccc2NS(=O)(=O)c2ccc(Oc3ccccc3Cl)cc2)cc1,inhibition,[1],63.1%
O=C(Nc1ccc([N+](=O)[O-])cc1)c1cc(Cl)ccc1NS(=O)(=O)c1ccc(Oc2ccccc2Cl)cc1,inhibition,[1],29.8%
O=C(Nc1cc(Cl)ccc1Br)c1cc(Cl)ccc1NS(=O)(=O)c1ccc(Oc2ccccc2Cl)cc1,inhibition,[1],24.1%
O=C(Nc1ccc([N+](=O)[O-])c2ccccc12)c1cc(Cl)ccc1NS(=O)(=O)c1ccc(Oc2ccccc2Cl)cc1,inhibition,[1],22.7%
O=C(Nc1ccc(Oc2ccc(Cl)cc2)cc1)c1cc(Cl)ccc1NS(=O)(=O)c1ccc(Oc2ccccc2Cl)cc1,inhibition,[1],14.2%
CCCOc1ccc(NC(=O)c2cc(Cl)ccc2NS(=O)(=O)c2ccc(Oc3ccccc3Cl)cc2)cc1,inhibition,[1],43.9%
CCOc1ccccc1CCNC(=O)c1cc(Cl)ccc1NS(=O)(=O)c1ccc(Oc2ccccc2Cl)cc1,inhibition,[1],9.83%
CNC(=O)c1cc(Cl)ccc1NS(=O)(=O)c1ccc2[nH]cnc2c1,inhibition,"PRVABC59, Concentration 49.5 uM, Number of replicates 2.0, Standard deviation 2.3657282322003765 %",-9.41%
Cc1cc(CO)c2cccc(Nc3cc(C)on3)c2n1,inhibition,"PRVABC59, Concentration 49.95 uM, Number of replicates 2.0, Standard deviation 0.1664787029188791 %",-8.71%
